Data from PubChem BioAssay AID1852 (Sanford-Burnham Center for Chemical Genomics, 2009).
The whole screen tested about 2,500 compounds, of which about 1,100 (44%) were called active. So high a share suggests a set chosen from earlier hits. Some of the results follow. A number with no mark means an inactive call.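 How the source made its calls: active means inhibition above 50% at 4 µM in the single-point screen; inactive means inhibition of 50% or less.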

Assay: blockers of TNF-a NF-kB luciferase induction – cell-based, HEK293T NF-kB-Luc, luminescence, selectivity assay for NOD1/NOD2 signaling inhibitor project, primary screen (AID 1852)
Details: TNF-a induced, 14 h, at 4 µM, stronger effect = higher value

Row | SMILES | inhibition
1 | N#Cc1c(NC(=O)CSc2ncn[nH]2)sc2c1CCCC2 | 53.4% (active)
2 | Cc1ccc(-c2nnc(Sc3nc4ccccc4o3)c3ccccc23)cc1 | -46.1%
3 | CC(C)Cn1c(N)c(C(=O)CSc2ccc3c(c2)OCCO3)c(=O)n(C)c1=O | 82.1% (active)
4 | O=C(/C=C\c1ccco1)Nc1nc(-c2ccc3ccccc3c2)cs1 | 36.9%
5 | COc1cc(Nc2nc3ccccc3nc2NS(=O)(=O)c2ccc([N+](=O)[O-])cc2)cc(OC)c1OC | 84.6% (active)
6 | OCCCNc1nccc(-c2cc(Nc3cccc(Cl)c3)ncn2)n1 | 98.2% (active)
7 | C/C(=N\NC(=O)c1n[nH]c2c1CCC2)c1cccs1 | 46.3%
8 | Cc1cccc(CS(=O)(=O)c2ncc(Cl)c(C(=O)Nc3c(C)cccc3C)n2)c1 | 46.2%
9 | CCC1Sc2ccc(S(=O)(=O)Nc3ccc(OC)c(OC)c3)cc2NC1=O (centres undefined) | 51.8% (active)
10 | O=C(O)CCCN1C(=O)/C(=C\C(Cl)=C\c2ccccc2)SC1=S | 77.9% (active)
11 | O=C(/C(=C/c1cccc(Cl)c1)c1nc2ccccc2[nH]1)c1ccccc1 | 31.9%
12 | Cc1nc2cc(N3CCN(C)CC3)c(NC(=O)Cc3ccccc3)cc2c(=O)n1Cc1ccccc1 | -21.7%
13 | Cc1ccc(S(=O)(=O)n2c(N)nc3ccccc32)cc1 | -1.7%
14 | Cc1nc2sc(C(N)=O)c(N)c2c2c1CCCC2 | 92.8% (active)
15 | Oc1[nH]c2ccccc2c1N=NC(=S)N1CCOCC1 | 94.8% (active)
16 | COc1ccc2cc3cc(C(=O)NCCc4ccc(OC)c(OC)c4)oc3nc2c1 | -4.4%
17 | O=C(NCc1cccnc1)/C(=C/c1ccc(-c2ccc(Cl)cc2)o1)S(=O)(=O)c1ccccc1 | 85.2% (active)
18 | Cc1ccc(NC(=O)/C=C/c2ccc([N+](=O)[O-])s2)c(C)c1 | 100% (active)
19 | Cc1ccccc1N=Nc1ccc(O)c2ncccc12 | 105% (active)
20 | C=CCSc1nc2ccccc2n1C(=O)/C=C/c1ccc(OC)c(OC)c1 | 89.7% (active)

Row | SMILES | inhibition
21 | O=[N+]([O-])c1cccc(NC(=S)Nc2nc(-c3ccc(Cl)cc3Cl)cs2)c1 | 64.3% (active)
22 | CC(/C=C1\SC(=S)N(c2ccc(C(=O)O)cc2)C1=O)=C\c1ccccc1 | 3.6%
23 | COc1cccc(/C=N/NC(=O)CNC(=O)/C=C\c2ccccc2)c1O | 82.6% (active)
24 | O=C(Cc1cccs1)N/N=C\c1ccc([N+](=O)[O-])s1 | 49.1%
25 | CCn1c(/C=C/c2cc(Br)ccc2O)nc2ccccc2c1=O | -6.3%
26 | CCCCNC(=O)c1sc(=S)n2c1[nH]c(=O)c1ccccc12 | 69.9% (active)
27 | Cn1cccc1-c1cc(C(=O)N/N=C/c2cc(Br)ccc2O)[nH]n1 | 60.4% (active)
28 | CC1CCN(S(=O)(=O)c2nnc(NC(=O)c3cccc(Cl)c3)s2)CC1 | 37%
29 | CCc1ccc(S(=O)(=O)Nc2cc(SCC(=O)O)c(O)c3ccccc23)cc1 | 8%
30 | CC(C)(C)c1ccc(/C=N/Nc2ccc(C(=O)O)cc2)cc1 | -61%
31 | CCCCCCc1cc2cc(S(=O)(=O)c3ccc(Cl)cc3)c(=O)oc2cc1O | 65.1% (active)
32 | O=C(Nc1nnc(-c2ccco2)o1)c1ccc2ccccc2c1 | 77.9% (active)
33 | COc1ccc(C)cc1NC(=O)C1CCN(S(=O)(=O)c2cccc3nonc23)CC1 | 94.5% (active)
34 | O=C(c1ccc(S(=O)(=O)c2ccccc2Cl)c([N+](=O)[O-])c1)N1CCCCCC1 | 26.2%
35 | CC(=O)N1CC(C)Sc2ccc(S(=O)(=O)NCc3ccc(Cl)cc3)cc21 (centres undefined) | 11.8%
36 | COCC1CCN(C(=O)c2cc(COc3ccc4ncccc4c3)on2)CC1 | 40.2%
37 | COc1ccc(-c2n(Cc3ccccc3)c3ccccc3[n+]2Cc2ccccc2)cc1 | 53.1% (active)
38 | C=CCNc1ncnc2ccc(Br)cc12 | 25.1%
39 | Cc1nc(N2CCN(c3ccccn3)CC2)c2c(C)c(C(=O)Nc3ccccc3F)sc2n1 | 4.6%
40 | Cc1ccc(C)c(N2CCN(C(=O)CCS(=O)(=O)c3ccc4c(c3)NC(=O)CO4)CC2)c1 | 28.3%

Row | SMILES | inhibition
41 | Cc1ccc(-c2csc(NC3OC(=O)c4ccccc43)n2)cc1 (centres undefined) | 74.1% (active)
42 | CCN(Cc1ccncc1)C(=O)CC1C(=O)NCCN1Cc1ccc(F)c(F)c1 (centres undefined) | 1.3%
43 | O=C(Nc1ccc(Cl)c(Cl)c1)Nc1ccc(Br)cc1F | 106% (active)
44 | Cc1ccc(NC(=O)c2cc3c(s2)CCCC3)cc1S(=O)(=O)Nc1ccccc1Cl | 69.1% (active)
45 | CC(=O)c1ccc(N2CCN(S(=O)(=O)c3ccc4c(c3)CC(C)N4C(=O)C3CC3)CC2)cc1 (centres undefined) | 23.2%
46 | CCCC(=O)NC(c1cccs1)c1cc([N+](=O)[O-])c2cccnc2c1O (centres undefined) | 71.3% (active)
47 | CCOC(=O)c1c(-c2ccccc2)csc1NC(=O)CSc1nc(N)cc(N)n1 | 61.5% (active)
48 | O=C(Nc1cccc([N+](=O)[O-])c1)c1ccc2ccccc2c1O | 32.8%
49 | Cc1ccc(-c2csc(=Nc3cccnc3)n2CCCn2ccnc2)cc1C | 94.3% (active)
50 | CCCNC(=O)COC(=O)c1ccccc1C(=O)c1ccc(Cl)c([N+](=O)[O-])c1 | 65.9% (active)
51 | O=c1c2cc(Br)ccc2nc(-c2ccc(Cl)cc2)n1O | -30%
52 | COc1ccc(-c2cc(N)n(S(=O)(=O)c3c(F)c(F)c(F)c(F)c3F)n2)cc1OC | 83.8% (active)
53 | CC1=CC(=O)C=C(C)C1=NOS(=O)(=O)c1ccccc1 | 48.1%
54 | COc1ccc(NC(C)=O)cc1S(=O)(=O)Nc1ccc(OCc2ccccc2)cc1 | 33.1%
55 | COc1cc(/C=C/C(=O)c2ccc(C)cc2)ccc1OCC#N | 19.5%
56 | COc1ccc(Nc2nc(NCC3CCCO3)c3ccccc3n2)c(OC)c1 (centres undefined) | 31.4%
57 | Cc1ccc(NC(=O)Cc2cc(C(=O)O)c3ccccc3n2)c(C)c1 | 25.2%
58 | C=CS(=O)(=O)c1ccc(Oc2ccc(S(=O)(=O)C=C)cc2)cc1 | 103% (active)
59 | COc1cc(C2CC(c3cccs3)=NN2C(=O)CCl)ccc1OC(F)F (centres undefined) | 40.7%
